Rv3671c inh – inhibits the M. tuberculosis serine protease Rv3671c. P9WHR9. inhibition, % at 5.96 µM. 0.048% of 320,000 active; in the data active = inhibition above about 38%;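 also: extracellular domain of Rv3671c used as enzyme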
Target sequence (P9WHR9 whole entry, looked up, the tested form may be a part): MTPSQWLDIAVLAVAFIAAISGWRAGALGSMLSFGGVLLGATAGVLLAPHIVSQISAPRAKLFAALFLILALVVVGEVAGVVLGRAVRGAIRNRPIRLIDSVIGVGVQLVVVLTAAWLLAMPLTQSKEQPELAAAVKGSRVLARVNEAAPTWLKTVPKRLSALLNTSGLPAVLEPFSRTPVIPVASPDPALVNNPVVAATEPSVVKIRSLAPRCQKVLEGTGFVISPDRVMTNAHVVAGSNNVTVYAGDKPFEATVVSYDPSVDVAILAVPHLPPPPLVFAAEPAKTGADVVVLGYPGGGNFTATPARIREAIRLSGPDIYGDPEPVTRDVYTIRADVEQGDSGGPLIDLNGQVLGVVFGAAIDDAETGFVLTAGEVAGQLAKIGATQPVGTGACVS
GDH-TPI counter-1 – inhibits GDH-TPI coupling enzymes, artifact for Mtb FBA screen; 1.2% of 360,000 active; GDH-TPI coupled enzyme counterscreen, NADH absorbance; inhibition, % at 4.8 µM; in the data active = inhibition above about 30%
Mtb UGM inh – Mtb UDP-galactopyranose mutase inhibition. P9WIQ1. purified UGM, fluorescence polarization probe displacement. inhibition, % at 10 µM. 0.06% of 320,000 active. AID 504406; in the data active = inhibition above about 10%, passing the limit was not always enough
Mtb hypoxia rep – inhibitors of hypoxia-regulated fluorescent reporter in Mycobacterium tuberculosis | M. tuberculosis hypoxia-regulated fluorescent reporter, fluorescence | fluorescence inhibition, % (no concentration beside the values) | 0.1% of 300,000 active | AID 1159583; in the data active = fluorescence inhibition mostly above about 23%, no sharp cut-off; inactive = mostly below about 17%
FBA Mtb inh – Mtb fructose-bisphosphate aldolase inhibition | purified M. tuberculosis FBA, fluorescence read-out | inhibition, % at 1 µM | 2.3% of 360,000 active | AID 588726
FadD28 FP inh – M. tuberculosis FadD28 bisubstrate binding inhibition; FadD28 bisubstrate probe binding, fluorescence polarization; inhibition, % at 12.5 µM; 0.22% of 360,000 active; AID 588549; in the data active = inhibition above about 8.5%, passing the limit was not always enough
Mtb FBA inh conf – Mtb FBA inhibition, confirmed. shares compounds with FBA Mtb inh. purified M. tuberculosis FBA, fluorescence read-out. inhibition, % at 1 µM. 78% of 5,600 active. AID 651616
GDH-TPI counter-2 – counter-screen for M. tuberculosis FBA inhibitors: GDH-TPI coupled enzyme inhibition; inhibition, % at 1 µM; 81% of 5,600 active; GDH-TPI coupled enzyme counterscreen, fluorescence; AID 652141; shares compounds with FBA Mtb inh; in the data active = inhibition above about 10%
Large screens that a line does not name were inactive (follow-up assays come after a bar, where shown); ! = repeats disagree. An excerpt weighted towards active compounds, which were near 3.5% of everything screened. Rule as the data show it, unless noted: active = inhibition above about 27%; inactive = the rest.

O=C(NCC1CCCO1)c1ccc2c(c1)N(Cc1ccc(F)cc1Cl)C(=O)CS2 (centres undefined)	none
N#Cc1ccc(-c2ccc(OCC(O)CN3CCCCC3)cc2)cc1 (centres undefined)	FBA Mtb inh 57.7 | Mtb FBA inh conf 115.6 | GDH-TPI counter-2 81.2
ON=C(c1ccc(Cl)cc1)c1ncc(C(F)(F)F)cc1Cl	none (no result: Rv3671c inh, GDH-TPI counter-1, Mtb UGM inh, FBA Mtb inh, FadD28 FP inh)
CNC(=O)/C(C#N)=C/c1c(N2CCN(c3ccc(OC)cc3)CC2)nc2c(C)cccn2c1=O	FBA Mtb inh 36.7 | Mtb FBA inh conf active | GDH-TPI counter-2 142.4
CCCNC(=O)N1C2CCC1C(C(=O)OC)=C(c1ccc(F)cc1F)C2 (centres undefined)	none (no result: Rv3671c inh, GDH-TPI counter-1, Mtb UGM inh, FBA Mtb inh, FadD28 FP inh)
O=C(CCN1C(=O)S/C(=C/c2ccccc2)C1=O)Nc1ccc(C(=O)O)c(O)c1	none (not shown: Mtb hypoxia rep)
CC(C)c1ccc(C(=O)Nc2ccc(CN3CCOCC3)cc2)cc1	FBA Mtb inh 69 | Mtb FBA inh conf 196 | GDH-TPI counter-2 191
Nc1nc2ccccc2cc1-c1cccs1	FBA Mtb inh 68.9 | Mtb FBA inh conf 76.2 | GDH-TPI counter-2 62.2
O=C(COc1ccc(C=NNS(=O)(=O)c2ccccc2)cc1)Nc1ccccc1	none (no result: Rv3671c inh, GDH-TPI counter-1, Mtb UGM inh, FBA Mtb inh, FadD28 FP inh)
CCCCNC(=O)N(O)C1N(N=Cc2ccco2)C(=S)SC1(C)C (centres undefined)	none (no result: Rv3671c inh, GDH-TPI counter-1, Mtb UGM inh, FBA Mtb inh, FadD28 FP inh)
O=c1c(OC2OC(CO)C(O)C(O)C2O)c(-c2ccc(O)cc2)oc2cc(O)cc(O)c12 (centres undefined)	none (no result: Rv3671c inh, GDH-TPI counter-1, Mtb UGM inh, FBA Mtb inh, FadD28 FP inh)
CN1CC2C3C(=O)N(Cc4ccccc4)C(=O)C3[C@](Cc3ccccc3)(C1=O)N2C(=O)c1ccc(C(F)(F)F)cc1 (some centres undefined)	none (no result: Rv3671c inh, GDH-TPI counter-1, Mtb UGM inh, FBA Mtb inh, FadD28 FP inh)
COC(=O)C1=CN(Cc2cccs2)C=C(C(=O)OC)C1c1cccc(OC)c1OC	FBA Mtb inh 53 | Mtb FBA inh conf 82 | GDH-TPI counter-2 75
COc1ccc(N2CCN(C(=O)c3cc4c(s3)-c3ccccc3OC4)CC2)cc1	none
CC(=O)OCC(=O)c1ccc2ccn(C(C)=O)c2c1	FBA Mtb inh 36 | Mtb FBA inh conf inactive | GDH-TPI counter-2 20
Cc1nc(-c2coc3c(CN(C)C)c(O)ccc3c2=O)cs1	FBA Mtb inh 42 | Mtb FBA inh conf inactive | GDH-TPI counter-2 inactive
CC(=O)Nc1ccc(NC(=O)COc2cc(C)cc3oc(=O)cc(C)c23)cc1	none
COc1ccc(-c2coc3c(CN4CCOCC4)c(O)ccc3c2=O)cc1	FBA Mtb inh 41 | Mtb FBA inh conf 63 | GDH-TPI counter-2 50
COc1ccc(Cc2noc(CN3CCCN(Cc4ccc(F)cc4)CC3)n2)cc1OC	FBA Mtb inh 59 | Mtb FBA inh conf 58 | GDH-TPI counter-2 40
CCOc1ccc2oc(C(=O)OCC(=O)N3CCCC(C)C3)c(C)c2c1 (centres undefined)	FBA Mtb inh 49 | Mtb FBA inh conf 95 | GDH-TPI counter-2 78
O=C(NCc1ccccc1Br)c1cccc2c1C(=O)c1ccc(N3CCC(Cc4ccccc4)CC3)cc1S2(=O)=O	none (no result: Mtb hypoxia rep)
Oc1ccc(-c2nc3ccccc3s2)cc1	FBA Mtb inh 94.4 | Mtb FBA inh conf 75.4 | GDH-TPI counter-2 63.2
COCC(=O)N(C)c1nnc(-c2ccccn2)s1	FBA Mtb inh 52 | Mtb FBA inh conf 92 | GDH-TPI counter-2 69
CCc1ccc(-c2cc(C(=O)NCc3ccccn3)c3ccccc3n2)cc1	FBA Mtb inh 29.1 | Mtb FBA inh conf 88.4 | GDH-TPI counter-2 64.5
COC(=O)C1=CN(Cc2ccc(OC)c(OC)c2)C=C(C(=O)OC)C1c1ccc(O)cc1	FBA Mtb inh 64 (no result: Rv3671c inh) | Mtb FBA inh conf active | GDH-TPI counter-2 active
COc1cc(C=Cc2ccc3cccc([N+](=O)[O-])c3n2)ccc1OCC#N	none (no result: Rv3671c inh, GDH-TPI counter-1, Mtb UGM inh, FBA Mtb inh, FadD28 FP inh)
COc1cc(C(=O)NCCCNc2nc3cc(C)c(C)cc3cc2C#N)cc(OC)c1OC	FBA Mtb inh 52 | Mtb FBA inh conf 75 | GDH-TPI counter-2 62
O=c1[nH]c(/C=C/c2ccc3c(c2)OCO3)c([N+](=O)[O-])c(=O)[nH]1	none (no result: GDH-TPI counter-1, FBA Mtb inh, FadD28 FP inh)
Cc1cc(C=NNC(=O)c2nn(C)cc2Cl)c(C)n1-c1cccc(Br)c1	none (no result: Rv3671c inh, GDH-TPI counter-1, Mtb UGM inh, FBA Mtb inh, FadD28 FP inh)
c1cc(-c2cnc3cccnn23)c2cccnc2c1	FBA Mtb inh 38 (no result: Rv3671c inh, Mtb UGM inh, Mtb hypoxia rep) | Mtb FBA inh conf 127 | GDH-TPI counter-2 115
CCCc1cc(=O)oc2c(C)c(OCC(=O)N3C[C@H]4C[C@@H](C3)c3cccc(=O)n3C4)ccc12	none (no result: Mtb hypoxia rep)
